Laboratory results reported in the supplement of paper PMC10338343.
± gives the standard deviation. In all, about 8,200 sequences were measured (“pre-steady-state target cleavage rate”: median about 0.024, highest 2% from about 1.3 on). The list comes from a sample in which the highest values are over-represented; it also holds similar and randomly drawn sequences.

Test system: MIWI (PIWIL1) piRISC loaded with L1MC piRNA (30 nt)
Test: pre-steady-state target cleavage rate (min^-1); MIWI and MILI are mouse PIWI proteins and EfPiwi is from a freshwater sponge; tags in brackets are library labels; higher = faster piRNA-guided slicing of the target
Details: guide: L1MC piRNA 5'p-UAACUAAAUACUAUGCAAGCUGUAGGUCCU
In short: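 A burst-and-steady-state fit was used to obtain the pre-steady-state cleavage rate. The input data were sequencing reads of uncleaved targets, normalised to depth and to weakly complementary targets, from a […] transcribed, DNA-blocked target RNA library mixed with 1 nM active affinity-purified piRISC holding one synthetic guide, with or without 500 nM GTSF1 partner protein, in HEPES–potassium acetate buffer at 33 °C for 0–8 or 0–960 min. Three trials were pooled and k3 was capped at 0.0001 min^-1.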

[1] = auxiliary factor: 500 nM mouse GTSF1
[2] = auxiliary factor: none (no GTSF1)
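Also: 1 nM active piRISC with 0.1 nM target library at 33 °C single turnover.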

Sequence | pre-steady-state target cleavage rate [1] | pre-steady-state target cleavage rate [2]
UCCACCUACAGCUUGCAUAGUAUUUACUUA | 0.378 ± 0.044 | 0.0369 ± 0.0085
UCCUGGAUGAGCUUGCAUUGUAUUUACUUA | 0.0649 ± 0.016 | 0.00906 ± 0.0031
UCCUGGAUGUGCUUGGAUAGUAUUAAGUUA | 0.0897 ± 0.022 | 0.00634 ± 0.0041
UCGACCUACAGCUUGCGAUAGUAUUUAGUUA | 0.0797 ± 0.02 | –
AGGUGGUACAGCUUGCAUAGUAUUUAGUUA | 1.36 ± 0.057 | 0.0811 ± 0.015
UCCUCAUACAGCUUGCAUAGUAUUUAGUUA | 1.47 ± 0.054 | 0.0664 ± 0.01
UCCUGGAUGUGCAUGCAUUGUAUUUAGUUA | 0.00495 ± 0.0033 | –
AGGACCUACAUCUUGCAUAGUAUUUAGUUA | 1.39 ± 0.036 | 0.0767 ± 0.012
UCCUGGUACAGCUUGCUUAGUAUUUAGUUA | 0.79 ± 0.037 | 0.0523 ± 0.011
UCGACCUACAGCAAGCAUAGUAUUUAGUUA | 1.4 ± 0.083 | 0.00748 ± 0.0028
UCCACCUACUGCUUGCUUAGUAUUUAGUUA | 0.816 ± 0.029 | 0.0276 ± 0.0058
UGGACCUACAGCUUGCAUAGUAUUUAUUA | 0.126 ± 0.015 | 0.00594 ± 0.0034
UCGUGGUACAGCUUGCAUAGUAUUUAGAAA | 0.305 ± 0.029 | 0.00755 ± 0.0023
UCCUCCUACAGCUUGCAUAGUAUUGUAGUUA | 0.282 ± 0.054 | 0.00959 ± 0.0038
UCCUCCAUGAGCUUGCAUAGUAUUUAGUAA | 0.471 ± 0.029 | 0.0262 ± 0.0057
UCCUCCUACAGCUUGCAUAGUUUUUAGAUA | 0.228 ± 0.036 | 0.00676 ± 0.0025
UGGACCUACGGCUUGCAUAGUAUUUAGUUA | 1.44 ± 0.1 | 0.0662 ± 0.013
UGGACCUACACCUUGCAUAGUAUUUUCAAA | 0.327 ± 0.05 | 0.00389 ± 0.0023
AGGACCUACAGCUAGCAUAGUAAUUAGUUA | 0.745 ± 0.06 | 0.0091 ± 0.0021
UCCUGCUACAGCUUGCAUUGAAUUUAGUUA | 0.168 ± 0.012 | 0.00991 ± 0.0044
UCCUCCUACAGCUUGGAUAGUAUUUAGAUA | 0.372 ± 0.039 | 0.00865 ± 0.0019
UCCUGCUACCGCUUGCAUAGUAUUUAGUUA | 1.1 ± 0.1 | 0.0571 ± 0.011
UCCUGGUUCAGCUUGCAUAGUAUUUAGUUA | 0.972 ± 0.042 | 0.0721 ± 0.016
UGGACCUACAGCUUGCAUAGAAUUUUCAAA | 0.239 ± 0.048 | –
UCCUCCUACAGGAUGCAUAGUAUUUACAAA | 0.253 ± 0.041 | –
UCCUGCUACGCUUGCAUAGUAUUUAGUUA | 1.12 ± 0.08 | 0.0532 ± 0.011
AGGACCUACAGCUUGAAUAGUAUUUAGUUA | 1.44 ± 0.059 | 0.0532 ± 0.01

Sequence | pre-steady-state target cleavage rate [1] | pre-steady-state target cleavage rate [2]
UCCUGCUACAGCUUGCUUAGUAUUAAGUUA | 0.403 ± 0.038 | 0.00887 ± 0.0026
UGGAGCUACAGCUUGCAUAGUAUUUAGUUA | 1.25 ± 0.045 | 0.0783 ± 0.012
UGGACCUACAGCCUUGCAUAGUAUUUAGUUA | 1.21 ± 0.081 | 0.0496 ± 0.0085
AGGACCUACAGCUUGCAUACAUUUUAGUUA | 0.0106 ± 0.0061 | –
UCGACCUACAGCUUGGAUAGUAUUUAGUUA | 1.72 ± 0.055 | 0.0599 ± 0.01
UCGACCUACAGCUGUGCAUAGUAUUUAGUUA | 1.42 ± 0.073 | 0.0386 ± 0.0081
UCCUGGUACAGCUAGCAUAGUAAUUAGUUA | 0.379 ± 0.053 | 0.00998 ± 0.0037
UCCUCCUACAGCUUGCGAUAGUAUUUAGUUA | 0.0601 ± 0.018 | –
UGGACCUACUAGCUUGCAUAGUAUUUAGUUA | 0.63 ± 0.036 | 0.0509 ± 0.01
UCCUCCUCCAGCUUGCAUAGUAUUUAGUUA | 1.12 ± 0.027 | 0.0546 ± 0.0092
UCCUGGAUCAGCUUGCAUAGUAUUUAGCUA | 0.0164 ± 0.0052 | 0.00651 ± 0.0022
UGGACCUACAGCUGUGCAUAGUAUUUAGUUA | 1.28 ± 0.11 | 0.0389 ± 0.0098
UCGACCUACAGCUUGCAAAGUAUUUAGUAA | 0.99 ± 0.053 | 0.0245 ± 0.0048
UCCGCCUACAGCUUGCAUAGUAUUUAGUUA | 1.23 ± 0.05 | 0.0714 ± 0.011
UGGACCUACAGCUAGCAUAGUAUUUAGUUA | 1.41 ± 0.074 | 0.0334 ± 0.0077
AGGACCUACAGCUUGGCAUAGUAUUUAGUUA | 1.17 ± 0.17 | 0.0407 ± 0.0099
UCCUGGAUGUCCUUGCUUAGUAUUUAGUAA | 0.00726 ± 0.004 | –
UGGACUUACAGCUUGCAUAGUAUUUAGUUA | 1.45 ± 0.063 | 0.081 ± 0.013
AGGACCUACAGCUUGCUAGUAUUUAGUUA | 0.179 ± 0.041 | 0.00501 ± 0.0024
UCCUGGUACAGCCUUGCAUAGUAUUUAGUUA | 0.594 ± 0.049 | 0.0422 ± 0.0091
UGGACCUACUGCUUGCAAAGUAUUUAGUUA | 1.23 ± 0.059 | 0.0383 ± 0.0078
UGGACCUCACAGCUUGCAUAGUAUUUAGUUA | 1.46 ± 0.084 | 0.0711 ± 0.014
UCCUGGUUCAGCUUGCAUUGUAUUUAGUUA | 0.61 ± 0.028 | 0.0343 ± 0.01
UCCUGCAUCAGCUUGCAUAGUAUUUAGUUA | 1.2 ± 0.066 | 0.0666 ± 0.014
UGGUCCUUCAGCUUGCAUAGUAUUUAGUUA | 1.22 ± 0.059 | 0.0643 ± 0.011
UCCUCCUACAGCUUGCAUAGUUAAUAGAAA | 0.0486 ± 0.014 | –
UCCUGCCUACAGCUUGCAUAGUAUUUAGUUA | 1.33 ± 0.091 | 0.0623 ± 0.014

Sequence | pre-steady-state target cleavage rate [1] | pre-steady-state target cleavage rate [2]
UCCACCUACAGCUUGCAUAGUAAAUACAAA | 0.155 ± 0.037 | –
UCCUGGAUGAGCUUGCAUAGUUUUAAGUUA | 0.0288 ± 0.0084 | 0.00673 ± 0.0032
UCCUGGAUCAGGUAGCAUAGUAUUUAGUUA | 0.0152 ± 0.0033 | 0.00289 ± 0.0022
UGGACCUAGCAGCUUGCAUAGUAUUUAGUUA | 1.59 ± 0.13 | 0.0734 ± 0.014
AGGUCCUACAGCUUGCUUAGUAUUUAGUUA | 1.54 ± 0.069 | 0.0542 ± 0.011
AGGACCUAGUCCUUGCAUAGUAUUUACAAA | 0.256 ± 0.046 | 0.00328 ± 0.0019
UCCUGCUACAGCUUGCAUAGUAUUUUAGUUA | 0.817 ± 0.067 | 0.0107 ± 0.0028
AGCACCUACACCUUGCAUAGUAUUUAGUUA | 0.739 ± 0.074 | 0.0408 ± 0.0062
UCCUGCUACAGCUCGCAUAGUAUUUAGUUA | 1.14 ± 0.062 | 0.0391 ± 0.0067
UCCACGUACAGCUUGCAUAGUAUUUAGUUA | 1.35 ± 0.047 | 0.0658 ± 0.0097
UCCUGCUACAGCUUGCAUAGUGUUUAGUUA | 0.648 ± 0.045 | 0.0278 ± 0.0045
UCCUGGAUGUCCUUGCAUAGUAUUUAGUCA | 0.0473 ± 0.011 | 0.00568 ± 0.0021
UCGACCUACAGCUUGCAUAGUAUUUUGUUA | 0.921 ± 0.043 | 0.0471 ± 0.0091
AGGACCUAUCAGCUUGCAUAGUAUUUAGUUA | 1.25 ± 0.055 | 0.0769 ± 0.013
AGGUCCUACAGCUUGCAUAGUAUUAAGUUA | 0.381 ± 0.034 | 0.054 ± 0.013
AGGACCUACUGCUUGCAUAGUAUUUAGUUA | 1.21 ± 0.049 | 0.0777 ± 0.012
UCCUGGAUGUCCUUGCAUAGUAUUUAGCUUA | 0.0471 ± 0.0091 | 0.00476 ± 0.0022
UGGACCUACAUCUUGCAUAGUAUUUAGUUA | 1.38 ± 0.043 | 0.0737 ± 0.012
UCCACCUUCAGCUUGGAUAGUAUUUAGUUA | 1.15 ± 0.033 | 0.0456 ± 0.0083
AGGACCGUACAGCUUGCAUAGUAUUUAGUUA | 1.16 ± 0.061 | 0.0943 ± 0.019
UGGACCUACAGCAUGCAUAGUAUUUAGUAA | 0.977 ± 0.075 | 0.0303 ± 0.0065
UCCUGGUACAGCUUGCAUUGUAUUUAGAAA | 0.0478 ± 0.013 | –
UCGACCUAUAGCUUGCAUAGUAUUUAGUUA | 1.04 ± 0.055 | 0.0703 ± 0.014
AGCACCUACAGCUUGGAUAGUAUUUAGUUA | 0.99 ± 0.049 | 0.0433 ± 0.0065
UCCUCCUACAGCUUGCAUGUAUUUAGUUA | 0.428 ± 0.051 | 0.00445 ± 0.0018
UCCUGGUAUCAGCUUGCAUAGUAUUUAGUUA | 0.546 ± 0.06 | 0.062 ± 0.014
